The list is not random: actives were taken first. Their share in the collection is about 3.1%.
PI4K2A inh – blocks human PI4K2A kinase activity; activity change, negative = inhibition, % at 76.9 µM; purified PI4K2A, ADP-Glo luminescence, 1 h; hits give low values; Q9BTU6; 420,000 compounds, 0.13% hits; in the data active = activity change below about -50%; inconclusive = mostly about -30% to -49%
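Compounds are screened against recombinant PI4K2A using PI as substrate and ATP, the latter dispensed at 300 microM. Reactions run one hour at ambient temperature before ADP-Glo detection; full inhibition defined by wells lacking enzyme.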
GCN5L2 inh – inhibitors of human GCN5L2 histone acetyltransferase; Q92830; GCN5L2 HAT assay, ThioGlo1 CoA-SH fluorescence; Potency, µM (series often up to 58.9 µM), actives largely listed as inhibitors; 390,000 compounds, 0.21% hits
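GCN5L2 (20 nM) in 50mM HEPES pH 7.5, 0.1mM EDTA, 0.01% Tween-20 preincubated 15 min with compounds at room temperature. Reaction started with H3(1-25) 75uM, acetyl-CoA 70uM, ThioGlo1 50uM; CoA-thiol fluorescence (Ex340/Em540) read at 0 and 20 min.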
VDR inhibitor – blocks the human vitamin D receptor; Potency, µM, usual class: inhibitors; VDR-SRC2-3 peptide fluorescence polarization, 2 h; 400,000 compounds, 0.93% hits; P11473
Target sequence (P11473 whole entry, looked up): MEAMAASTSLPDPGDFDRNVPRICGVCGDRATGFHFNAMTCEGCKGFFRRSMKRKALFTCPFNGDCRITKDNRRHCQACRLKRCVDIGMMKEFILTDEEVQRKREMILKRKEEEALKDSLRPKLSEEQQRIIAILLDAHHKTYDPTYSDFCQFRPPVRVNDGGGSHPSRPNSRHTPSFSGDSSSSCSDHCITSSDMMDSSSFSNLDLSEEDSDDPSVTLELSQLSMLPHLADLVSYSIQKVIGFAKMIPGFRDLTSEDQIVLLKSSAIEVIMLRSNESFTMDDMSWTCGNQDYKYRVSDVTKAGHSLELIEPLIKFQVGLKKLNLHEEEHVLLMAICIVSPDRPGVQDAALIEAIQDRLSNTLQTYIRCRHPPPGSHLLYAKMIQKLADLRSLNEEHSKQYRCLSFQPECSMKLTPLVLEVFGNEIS
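Inhibition of the VDR/SRC2-3 peptide interaction is quantified by fluorescence polarization. Compounds (23 nl, pintool) incubate with the reagents for 2 hours at ambient room temperature.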
GLS inhibitor – blocks human kidney-isoform glutaminase activity | GLS enzymatic activity, qHTS titration | Potency, µM (doses to about 45.5 µM), usual class: inhibitors | 410,000 compounds, 0.21% hits | AID 624170
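Read-out is an Amplex red fluorescence increase coupled through glutamate oxidase and HRP, measured before and after 30 min room-temperature incubation. hKGA is in 45 mM KH2PO4 (pH 8.2) with 0.02% Tween-20; glutamine added as 1mM solution.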
PLK1 PBD inh – blocks phosphopeptide binding to human PLK1 polo-box domain; 360,000 compounds, 2.8% hits; AID 720504; Potency, µM, actives largely listed as inhibitors; Plk1 PBD binding of FITC phosphopeptide, fluorescence polarization; P53350; note: series mostly up to about 57 µM; nearly all actives have a fitted effect of over 65% in size
Large screens that a line does not name were inactive. Unless noted, calls come from the whole dose curve; as a rule, active = well fitted curve in the direction sought with a large enough effect; inconclusive = small, poorly fitted or top-dose-only effect, or another doubt; inactive = no such curve, though single readings can be large; an effect the other way counts as inactive or inconclusive.

Cc1nc(-n2nc(C)c(CCC(C)C)c2C)sc1C(=O)Nc1ccc(Br)cc1	none (no result: PLK1 PBD inh)
COc1ccccc1-n1c(CNC(=O)c2ccco2)nnc1SCC(=O)Nc1cc(C)ccc1C	GLS inhibitor inconclusive, PLK1 PBD inh 3µM
O=C1N/C(=N/N=C/c2ccco2)SC1Cc1ccccc1 (centres undefined)	none
COC(=O)c1cc(OC)c(OC)cc1NC(=O)CCCCCN1C(=O)CCC1=O	PLK1 PBD inh 30µM
COc1cc(C=Nn2c(-c3ccc(F)cc3)n[nH]c2=S)ccc1OCc1ccccc1	none (no result: GCN5L2 inh, VDR inhibitor, GLS inhibitor, PLK1 PBD inh)
COc1ccc(C2=C(N3CCN(c4cc(C)ccc4C)CC3)c3ccccc3C2=O)cc1	none (no result: PLK1 PBD inh)
COc1ccccc1C(=O)Nc1nc2ccc(S(C)(=O)=O)cc2s1	none
COc1ccc(C=C2C(=O)c3ccccc3C2=O)cc1O	PI4K2A inh inconclusive, PLK1 PBD inh 18.9µM
CC1(C)C(=O)C=CC(=O)C(C)(C)C(=O)C=CC(=O)C(C)(C)C2=CC=C(O2)C(C)(C)C(=O)C=CC1=O	VDR inhibitor inconclusive, PLK1 PBD inh 6µM (no result: GCN5L2 inh)
Nc1nnc(SCC(=O)NC2CCCC2)s1	none
CC(C)C(=O)N1CCN(C2=NS(=O)(=O)c3ccccc32)CC1	PLK1 PBD inh 6.7µM
COc1ccc([C@]23Cc4ccccc4C(O2)c2c(cc(-c4ccccc4)oc2=O)O3)cc1	none (no result: PI4K2A inh, VDR inhibitor, GLS inhibitor, PLK1 PBD inh)
CC(C)C[C@H](NC(=O)[C@H](CCCCN)NC(=O)[C@H](CCCNC(=N)N)NC(=O)[C@H](C)NC(=O)[C@H](CO)NC(=O)[C@H](CCCCN)NC(=O)[C@H](CCCNC(=N)N)NC(=O)[C@H](C)NC(=O)CNC(=O)[C@@H](NC(=O)[C@H](Cc1ccccc1)NC(=O)CNC(=O)CNC(=O)[C@@H](N)Cc1ccccc1)[C@H](C)O)C(=O)N[C@@H](C)C(=O)N[C@@H](CC(N)=O)C(=O)N[C@@H](CCC(N)=O)C(=O)O	none (no result: PI4K2A inh, GLS inhibitor, PLK1 PBD inh)
CC(=O)Oc1ccc(/C=C2/CCc3ccccc3C2=O)cc1	PI4K2A inh -79, VDR inhibitor inconclusive
Cc1c(Br)c([N+](=O)[O-])nn1CC(=O)NCc1ccccc1	VDR inhibitor inconclusive, PLK1 PBD inh 11.9µM
Cn1c(-c2ccsc2)c(-c2cccs2)c2cc(Br)ccc21	GCN5L2 inh 20µM
C[C@@H]1CC[C@]2(C(=O)O[C@@H]3O[C@H](CO)[C@@H](O)[C@H](O)[C@H]3O)CC[C@]3(C)C(=CCC4[C@@]5(C)C[C@@H](O)[C@H](O)[C@@](C)(C(=O)O[C@@H]6[C@H](O)C[C@@]7(C)C(CC[C@]8(C)C7CC=C7[C@H]9[C@](C(=O)O[C@@H]%10O[C@H](CO)[C@@H](O)[C@H](O)[C@H]%10O)(CC[C@@H](C)[C@@]9(C)O)CC[C@]78C)[C@@]6(CO)C(=O)O)C5CC[C@]43C)[C@@H]2[C@]1(C)O (some centres undefined)	GLS inhibitor 7.1µM
Cc1cccc(-n2cnc(C(=O)O)c2)n1	none
CCOc1ccc(CCNC(=O)c2cc3ccsc3n2C)cc1OCC	none (no result: GCN5L2 inh, VDR inhibitor, GLS inhibitor, PLK1 PBD inh)
COC(=O)C(=Cc1cc(Br)c(OC)c(Br)c1)C(=O)OC	VDR inhibitor 8.9µM (no result: PI4K2A inh, GCN5L2 inh, GLS inhibitor, PLK1 PBD inh)
O=C(O)c1cn(C2CC2)c2cc(Cl)c(F)cc2c1=O	none (no result: GCN5L2 inh, VDR inhibitor, GLS inhibitor, PLK1 PBD inh)
CCOC(=O)CC[C@@]1(C(=O)OCC)C[C@@H](CC(=O)NCc2ccc(OC)c(OC)c2)C(=O)N2CCCC=C21	none (no result: GCN5L2 inh, VDR inhibitor, GLS inhibitor, PLK1 PBD inh)
CC1CCN(C(=O)C(C)OC(=O)c2ccc(S(C)(=O)=O)c([N+](=O)[O-])c2)CC1 (centres undefined)	none (no result: PI4K2A inh, GCN5L2 inh, GLS inhibitor, PLK1 PBD inh)
COc1ccc(C2Nc3ccccc3C(=O)N2Cc2cccnc2)cc1COc1c(C)cccc1C (centres undefined)	none (no result: GCN5L2 inh, VDR inhibitor, GLS inhibitor, PLK1 PBD inh)
Cc1ccc2nc(SCc3cn4cccnc4n3)[nH]c2c1	VDR inhibitor inconclusive, PLK1 PBD inh 27µM
CCCCN1CN2Cc3cc(OC)ccc3C2CS1(=O)=O (centres undefined)	none (no result: GCN5L2 inh, VDR inhibitor, GLS inhibitor, PLK1 PBD inh)
CCOC(=O)c1sc(N)c(C(=O)Nc2ccccc2)c1C	VDR inhibitor inconclusive, PLK1 PBD inh 9.5µM
C/C(=N/NS(=O)(=O)c1ccc(Cl)cc1)c1cccc(NC(=O)c2ccc(Cl)cc2Cl)c1	GCN5L2 inh inconclusive, PLK1 PBD inh 19µM
CCC(=O)NC(=S)Nc1cccc(NC(=O)c2ccccc2Cl)c1	PLK1 PBD inh 27µM
Oc1ccc(Br)cc1CNc1ccccn1	VDR inhibitor inconclusive, PLK1 PBD inh 16.8µM
COc1cccc(/C=C2\CCc3ccccc3C2=O)c1	PI4K2A inh -69
CCOC(=O)C1CCN(C(=O)Cn2nc(C)n3c(cc4c(OC)cccc43)c2=O)CC1	none (no result: PLK1 PBD inh)
CC1CCCCN1C(=O)CSc1nc(-c2ccccc2)cn1N (centres undefined)	VDR inhibitor inconclusive, PLK1 PBD inh 24µM
CCN(CC)C(=O)c1cc([N+](=O)[O-])cc2c1-c1ccc([N+](=O)[O-])cc1C2=C(C#N)C#N	GCN5L2 inh inconclusive, VDR inhibitor 25.1µM, PLK1 PBD inh 9.47µM
COc1ccc(/C=C(\C#N)C(=O)C(C)(C)n2cncn2)cc1	PLK1 PBD inh 13µM
O/N=C\c1ccccc1Oc1ccc(F)cc1	none
C=CCN1C(=O)N/C(=C/c2ccc(N3CCOCC3)o2)C1=O	none (no result: PI4K2A inh, VDR inhibitor, GLS inhibitor, PLK1 PBD inh)
COc1cc(CNc2ccc(O)cc2)cc(Br)c1OCc1ccccc1F	PI4K2A inh -51, GCN5L2 inh inconclusive, VDR inhibitor 35µM
CCCCNC(=O)NCCCN1CCN(c2ccc(F)cc2)CC1	none (no result: GCN5L2 inh, VDR inhibitor, GLS inhibitor, PLK1 PBD inh)
CCCCCOc1ccc(/C=N/NC(=O)CSc2nnc(-c3ccc(OC)cc3)n2-c2ccc(C)cc2)cc1	none (no result: GCN5L2 inh, VDR inhibitor, GLS inhibitor, PLK1 PBD inh)
CC(NC(=O)Cn1ccsc1=N)C12CC3CC(CC(C3)C1)C2 (centres undefined)	GLS inhibitor inconclusive, PLK1 PBD inh 7.5µM
COc1ccc(COC(=O)C2CCN(C(=O)c3ccc(Cl)cc3)CC2)cc1F	none
COc1ccc(N2CCC(CNC(=S)Nc3c(C)cc(C)cc3C)C2)cc1 (centres undefined)	PLK1 PBD inh 12µM
CCn1c2ccccc2c2n[nH]c(=S)nc21	PLK1 PBD inh inconclusive
CC(=O)N/N=C/c1cc(C)n(-c2ccc(Br)cc2)c1C	none
CCc1cccc(CC)c1NC(=O)CSc1nnc(C2CC2)n1C	VDR inhibitor 89µM
Cc1ccc(C)c(N2N=C(C(=O)O)CCC2=O)c1	none
CCCCC(=O)NC(=S)Nc1c(C)cc(Br)cc1C	PLK1 PBD inh 15µM
CC1CCc2ccccc2N1C(=O)c1cccs1 (centres undefined)	VDR inhibitor inconclusive, PLK1 PBD inh 21µM
COc1cc(NC(=O)c2ccc(COCC(F)(F)F)cc2)cc(OC)c1OC	PLK1 PBD inh 4.7µM
O=C1CCC(C(=O)NCc2cccnc2)N1 (centres undefined)	PLK1 PBD inh 29.9µM
COc1ccc(Cl)cc1NC(=O)C/C(C)=N/NC(=O)CC#N	PLK1 PBD inh 27µM
Cc1cc(Cl)c2oc(C(=O)N(C)C3CCOC3)c(C)c2c1 (centres undefined)	VDR inhibitor inconclusive, GLS inhibitor inconclusive, PLK1 PBD inh 3.36µM
COc1ccccc1OCCn1c(=S)[nH]c2ccccc21	PLK1 PBD inh inconclusive
CN(C(=O)CNC(=O)c1ccccc1OCC(=O)Nc1ccc(Br)cc1)c1ccccc1	none (no result: GCN5L2 inh, VDR inhibitor, GLS inhibitor, PLK1 PBD inh)
COc1ccc(CCNc2nc(-c3ccc(F)cc3)c(CC(=O)O)s2)cc1OC	VDR inhibitor 79µM, GLS inhibitor 11µM, PLK1 PBD inh 8.4µM
COc1ccc(CNC(=O)COC(=O)CC2CC3CCC2C3)cc1OC (centres undefined)	none
